Measured potencies and affinities stand elsewhere. Results filed as inconclusive are left out. Activity calls are given as the source filed them.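 How the source made its calls, unless noted: active means falling signal with fitted half-maximal potency no higher than twice the top valid tested dose; inconclusive means poor fit quality, or flat fit spanning -70% to -30%; inactive means potency over limit, rising signal, or flat fit inside 30%.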
What was measured:
[1] = fungal growth arrest, C. neoformans – Alamar Blue, cherry-picks, dose response (AID 686998); settings: Cryptococcus neoformans growth, 24 h; series mostly up to 35 µM
[2] = C. neoformans lysis by adenylate kinase leakage – AK release luminescence, cherry-picks, dose response (AID 687000;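 active means fitted dose curve reaches 40% lysis signal rise at or below the highest valid concentration tested for that sample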;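 further: luminescent detection of adenylate kinase leaking from lysed yeast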); settings: 4 h, 100% = twice the neutral-control signal; series mostly up to 15 µM
[3] = viability loss in HepG2 hepatoma cells – cell-based, cherry-picks, set 2, cytotoxicity control, dose response (AID 687002;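 active means a dose-response fit showing signal loss, with half-maximal concentration no higher than twice the top tested dose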); settings: ATP luminescence (CellTiter-Glo), 48 h; series mostly up to 26 µM
[4] = viability loss in HeLa cells – cell-based, ATP luminescence, cherry-pick samples, cytotoxicity control, dose response (AID 687004;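 active means a fitted half-maximal concentration no higher than twice the top valid tested dose, with signal falling as cells die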); settings: ATP luminescence (CellTiter-Glo), 48 h; series mostly up to 26 µM

Measured: outcome

C[C@H](CO)N1C[C@H](C)[C@H](CN(C)Cc2cccnc2)Oc2ncc(C#CC3(O)CCCC3)cc2C1=O
inactive: [1] | [2] | [3] | [4]

CCC(=O)N[C@@H]1C=C[C@H](CC(=O)NCC2CCCCC2)O[C@H]1CO
inactive: [1] | [2] | [3] | [4]

COc1ccc(-c2cnc3c(c2)C(=O)N([C@@H](C)CO)C[C@@H](C)[C@@H](CN(C)S(C)(=O)=O)O3)cc1
inactive: [1] | [2] | [3] | [4]

CO[C@@H]1CN(C)C(=O)c2ccc(NC(=O)C3CC3)cc2OC[C@H](C)N(C(=O)c2ccncc2)C[C@H]1C
inactive: [1] | [2] | [3] | [4]

O=C(c1cccc(F)c1)N1CCCCN2[C@@H](CO)[C@H](c3ccc(-c4ccncc4)cc3)[C@@H]2C1
inactive: [1] | [2] | [3] | [4]

CC(C)CC#Cc1cnc2c(c1)C(=O)N([C@H](C)CO)C[C@@H](C)[C@@H](CN(C)C(=O)c1ccc3c(c1)OCO3)O2
inactive: [1] | [2] | [3] | [4]

CC(C)NC(=O)N(C)C[C@H]1OCCCC[C@@H](C)Oc2ccc(NC(=O)c3ccccc3)cc2C(=O)N([C@@H](C)CO)C[C@@H]1C
inactive: [1] | [2] | [3] | [4]

Cc1cccc(C)c1NC(=O)C(CCc1ccccc1)N1CCN(C)CC1 (stereo unspecified)
inactive: [1] | [2] | [3] | [4]

CCC(C)(C(=O)Nc1ccccc1C)N(C(=O)CNC(C)=O)c1ccc(C)cc1 (stereo unspecified)
inactive: [1] | [2] | [3] | [4]

CCC(=O)N1[C@H](C(=O)Nc2ccccc2)[C@@H](CO)[C@@H]2Cn3c(ccc(-c4ccncc4)c3=O)[C@@H]21
inactive: [1] | [2] | [3] | [4]

CC(C)NC(=O)Nc1ccc2c(c1)C(=O)N([C@@H](C)CO)C[C@@H](C)[C@H](CN(C)Cc1ccncc1)OCCCC[C@@H](C)O2
inactive: [1] | [2] | [3] | [4]

Cc1ccc(S(=O)(=O)N2C[C@@H](O)COC[C@@H]3O[C@H](CC(=O)NCc4ccc5c(c4)OCO5)CC[C@H]32)cc1
inactive: [1] | [2] | [3] | [4]

CCC(=O)N(C)C[C@H]1Oc2cc(C#CC(C)(C)O)ccc2S(=O)(=O)N([C@@H](C)CO)C[C@@H]1C
inactive: [1] | [2] | [3] | [4]

COc1ccccc1C(=O)N1C[C@H]2[C@@H](c3ccccc31)[C@@H](CO)N2C(=O)Cc1ccccc1
inactive: [1] | [2] | [3] | [4]

C[C@@H]1CN([C@@H](C)CO)S(=O)(=O)c2ccc(C#Cc3ccc(F)cc3)cc2O[C@H]1CN(C)C(=O)NC1CCCC1
inactive: [1] | [2] | [3] | [4]

C[C@@H]1CN([C@H](C)CO)C(=O)c2cc(NS(=O)(=O)c3ccc(Cl)cc3)ccc2O[C@H]1CN(C)S(=O)(=O)c1ccc(F)cc1
inactive: [1] | [2] | [3] | [4]

COc1ccc(-n2ncc3c(SCC(=O)NNC(C)=O)ncnc32)cc1
inactive: [1] | [2] | [3] | [4]

C[C@@H]1CN([C@H](C)CO)C(=O)c2cc(/C=C/c3ccccc3)cnc2O[C@@H]1CN(C)S(C)(=O)=O
inactive: [1] | [2] | [3] | [4]

CC(=O)N1CCN(c2ccc(NC(=S)NC(=O)c3ccc(C)c([N+](=O)[O-])c3)cc2)CC1
inactive: [1] | [2] | [3] | [4]

COCC#Cc1cnc2c(c1)C(=O)N([C@@H](C)CO)C[C@@H](C)[C@@H](CN(C)C(=O)C1CC1)O2
inactive: [1] | [2] | [3] | [4]

COc1ccccc1-c1cnc2c(c1)C(=O)N([C@H](C)CO)C[C@@H](C)[C@H](CN(C)Cc1cncnc1)O2
inactive: [1] | [2] | [3] | [4]

COCC(=O)Nc1ccc2c(c1)OC[C@@H](C)N(C(=O)Cc1cccnc1)C[C@H](C)[C@@H](OC)CN(C)C2=O
inactive: [1] | [2] | [3] | [4]

CCC(C)(C(=O)NC1CCCCC1)N(C(=O)C1CCC(=O)N1)c1ccc(C)cc1 (stereo unspecified)
inactive: [1] | [2] | [3] | [4]

CC=Cc1ccc2n(c1=O)C[C@H]1[C@H](CO)[C@@H](C(=O)N3CCOCC3)N(CC3CC3)[C@@H]21 (mixture of isomers)
inactive: [1] | [2] | [3] | [4]

CN1C(=O)c2cc(NC(=O)NC3CCCC3)ccc2OC[C@H]2O[C@@H](CC(=O)NCC3CC3)CC[C@@H]21
inactive: [1] | [2] | [3] | [4]

C[C@H]1CN([C@@H](C)CO)C(=O)Cc2cc(NC(=O)Nc3ccccc3)ccc2O[C@@H]1CN(C)C(=O)Nc1ccc2c(c1)OCO2
inactive: [1] | [2] | [3] | [4]

CN1C(=O)N[C@@H]2c3ccccc3O[C@@]1(C)[C@@H]2COC(=O)c1ccccc1
inactive: [1] | [2] | [3] | [4]

CO[C@H]1CN(C)C(=O)c2cc(NC(=O)c3ccccc3F)ccc2OC[C@H](C)N(C(C)=O)C[C@H]1C
inactive: [1] | [2] | [3] | [4]

CC(=O)N(C)C[C@H]1Oc2cc(C#Cc3ccc(F)cc3)ccc2S(=O)(=O)N([C@H](C)CO)C[C@@H]1C
inactive: [1] | [2] | [3] | [4]

CCC(C)(C(=O)NC1CCCC1)N(C(C)=O)c1ccc(C)cc1 (stereo unspecified)
inactive: [1] | [2] | [3] | [4]

C[C@H](CO)N1C[C@H](C)[C@H](CN(C)S(=O)(=O)c2ccccc2)Oc2ccc(NS(=O)(=O)c3ccc(F)cc3)cc2C1=O
inactive: [1] | [2] | [3] | [4]

C[C@H](O)C#Cc1ccc([C@H]2[C@H](CO)N3CCCCN(CC4CCOCC4)C[C@@H]23)cc1
inactive: [1] | [2] | [3] | [4]

C[C@H](CO)N1C[C@H](C)[C@H](CN(C)Cc2ccncc2)Oc2ccc(NC(=O)CCC(F)(F)F)cc2C1=O
inactive: [1] | [2] | [3] | [4]

C[C@H]1CN([C@@H](C)CO)S(=O)(=O)c2ccc(C#Cc3cccc(F)c3)cc2O[C@@H]1CN(C)C
inactive: [1] | [2] | [3] | [4]

Cc1ccc(C)c(NC(=O)C2CCCN2C(=O)NC2CCCCC2)c1 (stereo unspecified)
inactive: [1] | [2] | [3] | [4]

C[C@H](CO)N1C[C@H](C)[C@@H](CN(C)C(=O)C2CCOCC2)Oc2ncc(C#CCc3ccccc3)cc2C1=O
inactive: [1] | [2] | [3] | [4]

CC(C)NC(=O)Nc1ccc2c(c1)C(=O)N([C@H](C)CO)C[C@@H](C)[C@H](CN(C)C(=O)Nc1ccccc1)OCCCC[C@@H](C)O2
inactive: [1] | [2] | [3] | [4]

Cc1noc(C)c1NC(=O)Nc1ccc2c(c1)C(=O)N([C@H](C)CO)C[C@@H](C)[C@H](CN(C)S(C)(=O)=O)OCCCC[C@@H](C)O2
inactive: [1] | [2] | [3] | [4]

CCCN1C[C@@H](C)[C@H](OC)CN(C)C(=O)c2ccc(NC(=O)c3cccc(F)c3)cc2OC[C@@H]1C
inactive: [1] | [2] | [3] | [4]

CCCNC(=O)[C@@H]1[C@@H](CO)[C@@H]2Cn3c(cccc3=O)[C@H]1N2C(=O)Nc1cc(F)ccc1F
inactive: [1] | [2] | [3] | [4]

Cc1noc(C)c1S(=O)(=O)Nc1ccc2c(c1)C(=O)N([C@H](C)CO)C[C@H](C)[C@H](CN(C)Cc1ccncc1)O2
inactive: [1] | [2] | [3] | [4]

O=C(C[C@H]1CC[C@@H](NC(=O)c2ccc3c(c2)OCO3)[C@@H](CO)O1)NCc1ccc(F)cc1
inactive: [1] | [2] | [3] | [4]

CC1(C(=O)Nc2ccc3ccccc3c2)CCC(=O)N1C1CC1 (stereo unspecified)
inactive: [1] | [2] | [3] | [4]

CNC[C@H]1Oc2c(NS(=O)(=O)c3cccs3)cccc2C(=O)N([C@H](C)CO)C[C@@H]1C
inactive: [1] | [2] | [3] | [4]

Cc1ccc(S(=O)(=O)Nc2ccc3c(c2)C(=O)N([C@@H](C)CO)C[C@H](C)[C@H](CN(C)C(=O)Nc2ccc(C(F)(F)F)cc2)O3)cc1
inactive: [1] | [2] | [3] | [4]

C[C@@H]1CCCCO[C@@H](CN(C)Cc2ccc3c(c2)OCO3)[C@@H](C)CN([C@H](C)CO)C(=O)c2cc(NS(=O)(=O)c3ccc(F)cc3)ccc2O1
inactive: [1] | [2] | [3] | [4]

C[C@@H]1CN([C@@H](C)CO)C(=O)c2cccc(NC(=O)c3ccncc3)c2O[C@H]1CN(C)C(=O)Nc1ccccc1
inactive: [1] | [2] | [3] | [4]

COCC(=O)N1[C@H](C#N)[C@H](c2ccc(C#Cc3ccccc3F)cc2)[C@H]1CO
inactive: [1] | [2] | [3] | [4]

COc1ccccc1CNC(=O)C[C@@H]1CC[C@@H]2[C@H](COC[C@@H](O)CN2Cc2ccccc2)O1
inactive: [1] | [2] | [3] | [4]

Source: PubChem BioAssay
